Shown are actives, neighbours in structure and some others; about 0.48% of the full set was active somewhere.
SRC3 inh = inhibitors of human steroid receptor coactivator 3 (SRC3); Q9Y6Q9; 360,000 compounds, 0.17% hits; inhibition, % at 3.6 µM; HEK293 GAL4-SRC3 luciferase reporter, luminescence;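 active means inhibition above a per-campaign cutoff, the mean of all compounds plus 3 SD, cut at about 60% in these data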;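 further: 0% = DMSO-treated cells and 100% = gossypol-treated cells at 36 µM; higher means less SRC3-driven luciferase light from the GAL4 reporter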
Target sequence (Q9Y6Q9 whole entry, looked up, the tested form may be a part): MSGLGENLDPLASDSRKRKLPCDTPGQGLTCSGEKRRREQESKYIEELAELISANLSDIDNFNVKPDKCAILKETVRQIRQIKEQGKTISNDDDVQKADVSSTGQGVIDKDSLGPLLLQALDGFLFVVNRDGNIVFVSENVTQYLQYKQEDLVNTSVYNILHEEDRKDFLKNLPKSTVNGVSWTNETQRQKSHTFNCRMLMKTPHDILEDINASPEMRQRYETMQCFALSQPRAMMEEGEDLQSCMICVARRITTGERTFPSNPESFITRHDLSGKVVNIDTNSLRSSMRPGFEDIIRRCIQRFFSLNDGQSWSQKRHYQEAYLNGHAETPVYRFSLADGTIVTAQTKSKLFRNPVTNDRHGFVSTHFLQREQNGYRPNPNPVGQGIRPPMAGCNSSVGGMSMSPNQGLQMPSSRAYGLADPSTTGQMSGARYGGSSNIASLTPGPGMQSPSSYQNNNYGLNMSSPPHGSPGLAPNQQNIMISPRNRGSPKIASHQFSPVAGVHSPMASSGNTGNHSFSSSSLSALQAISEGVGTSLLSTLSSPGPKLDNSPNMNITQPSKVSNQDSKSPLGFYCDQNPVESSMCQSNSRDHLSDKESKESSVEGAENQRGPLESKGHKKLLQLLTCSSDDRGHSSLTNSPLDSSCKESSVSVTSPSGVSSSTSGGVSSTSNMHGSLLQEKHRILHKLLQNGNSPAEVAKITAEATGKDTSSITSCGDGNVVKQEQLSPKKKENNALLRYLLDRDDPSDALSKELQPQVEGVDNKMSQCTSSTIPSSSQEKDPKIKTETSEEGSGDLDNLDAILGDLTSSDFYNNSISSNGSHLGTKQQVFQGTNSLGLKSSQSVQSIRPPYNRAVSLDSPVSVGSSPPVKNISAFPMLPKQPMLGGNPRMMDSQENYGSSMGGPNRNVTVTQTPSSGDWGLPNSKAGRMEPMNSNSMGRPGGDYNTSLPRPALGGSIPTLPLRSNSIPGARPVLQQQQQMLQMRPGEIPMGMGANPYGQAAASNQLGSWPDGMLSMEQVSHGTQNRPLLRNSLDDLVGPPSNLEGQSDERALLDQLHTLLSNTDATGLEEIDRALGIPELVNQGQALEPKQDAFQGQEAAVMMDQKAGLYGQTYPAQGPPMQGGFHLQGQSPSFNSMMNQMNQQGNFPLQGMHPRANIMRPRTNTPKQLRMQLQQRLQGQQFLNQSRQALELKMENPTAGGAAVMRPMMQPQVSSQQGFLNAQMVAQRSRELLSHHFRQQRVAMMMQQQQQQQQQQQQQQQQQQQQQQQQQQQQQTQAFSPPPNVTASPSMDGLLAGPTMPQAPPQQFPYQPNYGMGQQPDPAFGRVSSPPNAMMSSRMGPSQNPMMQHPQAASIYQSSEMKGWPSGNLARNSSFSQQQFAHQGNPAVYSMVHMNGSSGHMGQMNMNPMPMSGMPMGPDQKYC
SRC2 inh = human SRC2 (NCOA2) inhibition; Q15596; HEK293 GAL4-SRC2 luciferase reporter, luminescence; inhibition, % at 9 µM; 370,000 compounds, 0.17% hits; AID 651957;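 active means inhibition above the mean inhibition of all tested compounds plus 3 SD, set per campaign, cut at about 52% in these data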;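 further: 0% = DMSO treated cells and 100% = cells given Gossypol at 36 µM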
LGR2 antag = inhibitors of bursicon-induced Drosophila LGR2 receptor cAMP signaling. inhibition, % at 9.99 µM. HEK293 LGR2, CRE-luciferase, bursicon-stimulated, 4 h. 380,000 compounds, 0.35% hits;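 active means drop in luminescence signal, shown as inhibition above about 50% in the replicate tests, limit read from the data, passing the limit was not always enough; inconclusive means probably only some replicates passing the limit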;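 further: agonist challenge used bursicon conditioned medium at about half maximal strength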
NR5A2 inv ag = suppresses constitutive activity of human LRH-1; inhibition, % at 3.6 µM; 360,000 compounds, 0.13% hits; HEK293T StAR-luciferase reporter, LRH-1 transfected, 24 h; AID 602396;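 active means inhibition above the mean inhibition of all tested compounds plus 3 SD, cut at about 73% in these data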;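 further: 0% = DMSO wells and 100% = reporter-only cells lacking LRH-1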
SRC1 inh = inhibits human SRC1 coactivator | HEK293 GAL4-SRC1 luciferase reporter, luminescence | inhibition, % at 3.6 µM | 360,000 compounds, 0.12% hits;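 active means inhibition above the campaign mean plus 3 SD, with each screening campaign given its own cutoff, cut at about 60% in these data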;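 further: 0% = DMSO treated cells and 100% = gossypol at 36 µM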
Numbers without * were called inactive; ? = inconclusive; . = not tested or not shown.

SMILES	SRC3 inh	SRC2 inh	LGR2 antag	NR5A2 inv ag	SRC1 inh
O=C(CCCc1ccccc1)c1ccc2c(c1)OCCO2	70*	75*	101*	67	71*
C[C@@H]1CN([C@H](C)CO)C(=O)c2cccc(NC(=O)c3ccc(-c4nccs4)cc3)c2O[C@@H]1CN(C)S(=O)(=O)c1cn(C)cn1	.	.	-11	.	.
COc1ccc(C(C(=O)NC2CCCC2)n2c(Cc3cc(F)cc(F)c3)nc3ccccc32)cc1 (centres undefined)	.	12	5	19	.
CO[C@H]1CN(C)C(=O)c2cc(NS(C)(=O)=O)ccc2OC[C@H](C)N(Cc2ccccn2)C[C@H]1C	.	.	9	.	.
COc1ccc(CCN2C(=O)c3cccc4c(C(=O)N5CCCCC5)ccc(c34)C2=O)cc1OC	50	-24	102*	-4	20
COc1ccc2c3c([nH]c2c1)[C@H](CO)N(C(=O)Nc1ccc(F)cc1)CC31CCN(S(=O)(=O)c2cccs2)CC1	.	.	2	.	.
O=C(CN1C(=O)c2ccccc2S1(=O)=O)c1ccccc1Cl	20	57*	96*	12	14
Cc1ccccc1Oc1ccc(NC(=O)C2CC=CCC2C(=O)O)cc1 (centres undefined)	9	-8	-10	16	-10
COc1ccc(C(=O)/C=C/C(=O)N(CC(=O)NC2CCCCC2)CC2CCCO2)c(O)c1 (centres undefined)	2	-76	104*	17	-31
CN(C)c1ccc(/C=C2\CCC/C(=C\c3ccccc3)C2=O)cc1	-36	-20	-39	15	-23
C/C(=N\Nc1ncnc2sc(C)c(C)c12)c1ccccn1	81*	39	-3	-3	49
CC(=O)Nc1sc2c(c1-c1nc3ccccc3s1)CN(C(C)C)CC2	27	-436	102*	65	49
N#C/C(=C\c1ccc([N+](=O)[O-])cc1)c1ccccn1	-14	-35	-11	-16	-49
C[C@@H]1CCCCO[C@@H](CN(C)C(=O)Nc2cccc3ccccc23)[C@H](C)CN([C@H](C)CO)C(=O)c2cc(NC(=O)C3CCCCC3)ccc2O1	.	.	7	.	.
C[C@@H]1CN([C@@H](C)CO)C(=O)c2cc(C#CC3CC3)cnc2O[C@@H]1CN(C)C(=O)c1ccncc1	.	.	3	.	.
O=c1[nH]c(=O)n(C2CC(O)C(CO)O2)cc1Br (centres undefined)	20	-62	-17	-120	23
COC(=O)C1=C(C)N(Cc2ccc(C(F)(F)F)cc2)C(=NCc2ccc(OC)cc2)NC1c1cccc(Cl)c1 (centres undefined)	.	-5	.	.	.
CC1CCCN(c2ncnc3c2cnn3-c2ccccc2)C1 (centres undefined)	15	2	84*	3	23
O=C(CCCN1C(=O)S/C(=C\c2ccccc2)C1=O)NNC(=O)c1ccccc1O	71*	78*	-23	42	60
Cn1nnnc1Sc1ncnc2scc(-c3ccccc3C(F)(F)F)c12	9	33	?	0	-4
Cn1nnnc1Sc1ncnc2scc(-c3cc4ccccc4o3)c12	-24	33	106*	-2	-26
CN(Cc1cccc(C(F)(F)F)c1)C(=O)C1CCC(=O)N(CC2CCCCC2)C1 (centres undefined)	6	-16	1	8	-7
COc1ccc2c3c(n(C)c2c1)[C@H](CO)N(Cc1ccc2c(c1)OCO2)CC31CN(C(=O)C2CC2)C1	.	.	11	.	.
CC(=O)CSc1nc2cc3c(cc2cc1C#N)OCCO3	-81	-71	61*	-176	-76
CCCNC(=O)C[C@@H]1CC[C@H]2[C@@H](COC[C@@H](O)CN2C(=O)C2CCOCC2)O1	.	.	-3	.	.
SMILES	SRC3 inh	SRC2 inh	LGR2 antag	NR5A2 inv ag	SRC1 inh
COc1ccc(C(=O)NCC(=O)OCc2c(Cl)cccc2Cl)cc1OC	66*	4	-3	-8	-7
COc1ccc(C)cc1NS(=O)(=O)c1ccc(NC(=O)CN(c2cc([N+](=O)[O-])ccc2C)S(C)(=O)=O)cc1	38	37	9	27	10
COc1ccc(-c2csc(NC(=O)c3ccc(OCC(=O)N4CCOCC4)c(OC)c3)n2)cc1	21	9	92*	3	-5
Cc1[nH]c2ccccc2c(=O)c1C(=O)/C=C/c1ccccc1	72*	65*	74*	41	64*
Cn1c2c(c(=O)n(C)c1=O)C(C(F)(F)F)(C(F)(F)F)N=C(c1ccc(Cl)cc1)N2	77*	.	.	98*	75*
Cc1ccnc2c1ccc1c(C)ccnc12	75*	.	.	93*	77*
Cn1c(/C=C/c2ccc(Cl)cc2)c([N+](=O)[O-])c(=O)n(C)c1=O	62*	29	?	29	29
Cc1cc(NC2CCCC2)n2ncc(-c3ccccc3)c2n1	-2	34	63*	36	31
CCOC(=O)C1CCN(C(=O)CCc2c(C)nc3cc(-c4ccccc4)nn3c2C)CC1	-3	50	-49	8	-2
COc1cccc(C(=O)Nc2ccc3c(c2)C(=O)N(C)C[C@H](OC)[C@H](C)CN(C(C)=O)[C@@H](C)CO3)c1	.	.	-9	.	.
CCCC(=O)Nc1ccc2c(c1)C(=O)N(C)[C@@H]1CC[C@H](CC(=O)Nc3ccccc3)O[C@H]1CO2	.	.	-7	.	.
C[C@H]1CN([C@@H](C)CO)C(=O)c2cc(NC(=O)CCC(F)(F)F)ccc2O[C@H]1CN(C)Cc1ccc2c(c1)OCO2	.	.	3	.	.
CCOC(=O)c1c(C)[nH]c(C(=O)OCC(=O)Nc2sccc2C(N)=O)c1C	31	21	71*	-1	62*
O=C1/C(=C/c2cccnc2)CCC/C1=C\c1cccnc1	.	74*	90*	.	.
c1ccc(-c2cn3nc(-c4ccccc4)sc3n2)cc1	-55	.	.	-69	-23
CC(C)(C)c1ccc(C(=O)N2CCCCCC2=O)cc1	51	87*	.	57	44
c1ccc2nc(-c3ccc(N4CCOCC4)cc3)ccc2c1	-19	-52	.	-99	-41
O=C(CCCN1C(=O)/C(=C/c2ccccc2Cl)SC1=S)NNC(=O)c1cccnc1	18	79*	-7	20	18
COc1ccc(N(C(=O)c2cccnc2)S(=O)(=O)c2ccc3c4c(cccc24)C(=O)N3C)cc1	8	13	33	6	-6
C[n+]1c2n(c3ccccc31)N=C(c1cc(C(C)(C)C)c(O)c(C(C)(C)C)c1)CS2	60	9	86*	79*	7
CNc1ccc2ncc(-c3ccc(OC)c(OC)c3)n2n1	49	59*	-8	26	78*
CCOc1ccc(N/C=C/C(=O)c2ccccc2)c([N+](=O)[O-])c1	-7	-38	91*	-147	-60
COC(=O)C1=C(C)N(Cc2ccc(C(F)(F)F)cc2)C(=NCc2ccccc2)NC1c1cccc(F)c1 (centres undefined)	.	-26	58*	.	.
COc1ccc(C(=O)Nc2ccc3ncccc3c2)cc1	-95	-19	59*	-102	-94
CC(=O)c1c(C)oc2c1C(=O)c1ccccc1C2=O	23	-9	-4	13	6
c1ccc(C2=Nn3c(nnc3-c3cccs3)SC2)cc1	6	3	-4	5	-30
CC(=O)N1CCc2c(sc(NC(=O)C3CC3)c2-c2nc3ccccc3s2)C1	11	-9	3	36	-1

From PubChem
